Screens from PubChem.
PRMT1 FP inh: PRMT1 methyltransferase inhibitors, primary screen, biochemical, fluorescence polarization; inhibition, % at 2.79 µM; recombinant PRMT1, activity-based probe fluorescence polarization; hit rate 1.3% among 370,000; Protein arginine N-methyltransferase 1 (Homo sapiens), Q99873;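 active = inhibition above about 21% made by adding two undisclosed values, limit read from the data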
MBD2 inh: inhibitors of MBD2 binding to methylated DNA, primary screen, biochemical, TR-FRET, DNA-binding domain, human; MBD2 binding to methylated oligonucleotide; inhibition, % at 4.4 µM; hit rate 0.31% among 370,000; AID 686964, 2013; in the data active = inhibition above about 13%
rCAG binder: binders of r(CAG) RNA repeats, primary screen, biochemical, fluorescence; r(CAG) RNA repeat, TO-PRO-1 dye displacement fluorescence; inhibition, % at 3 µM; hit rate 1.3% among 370,000;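 active = inhibition above the plate cutoff, the mean of all test compounds on that plate plus 3 SD, cut at about 35% in these data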;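 note: higher means more dye released from RNA so lower well fluorescence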
ABHD5 PLIN5 PPI: ABHD5-PLIN5 interaction inhibitors, primary screen, cell lysate, split luciferase complementation, luminescence; Perilipin-5 (Homo sapiens) + 1-acylglycerol-3-phosphate O-acyltransferase ABHD5 (Homo …; Split G. princeps luciferase complementation, 4 h; inhibition, % at 4 µM; hit rate 0.78% among 360,000; AID 602281, 2012;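 active = inhibition above the mean inhibition across every tested compound plus 3 SD, cut at about 22% in these data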
UHRF1 binding: UHRF1 methylated DNA binding inhibitors, primary screen, counter-screen for MBD2 inhibitor project, biochemical, TR-FRET, human UHRF1, single concentration | E3 ubiquitin-protein ligase UHRF1 (Homo sapiens), Q96T88 | UHRF1 binding to methylated oligo | inhibition, % at 4.4 µM | hit rate 0.75% among 370,000 | AID 687016, 2013;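 note: UHRF1 SRA domain binding a hemimethylated CpG hairpin DNA probe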
Target sequence (Q96T88 whole entry, looked up, the tested form may be a part): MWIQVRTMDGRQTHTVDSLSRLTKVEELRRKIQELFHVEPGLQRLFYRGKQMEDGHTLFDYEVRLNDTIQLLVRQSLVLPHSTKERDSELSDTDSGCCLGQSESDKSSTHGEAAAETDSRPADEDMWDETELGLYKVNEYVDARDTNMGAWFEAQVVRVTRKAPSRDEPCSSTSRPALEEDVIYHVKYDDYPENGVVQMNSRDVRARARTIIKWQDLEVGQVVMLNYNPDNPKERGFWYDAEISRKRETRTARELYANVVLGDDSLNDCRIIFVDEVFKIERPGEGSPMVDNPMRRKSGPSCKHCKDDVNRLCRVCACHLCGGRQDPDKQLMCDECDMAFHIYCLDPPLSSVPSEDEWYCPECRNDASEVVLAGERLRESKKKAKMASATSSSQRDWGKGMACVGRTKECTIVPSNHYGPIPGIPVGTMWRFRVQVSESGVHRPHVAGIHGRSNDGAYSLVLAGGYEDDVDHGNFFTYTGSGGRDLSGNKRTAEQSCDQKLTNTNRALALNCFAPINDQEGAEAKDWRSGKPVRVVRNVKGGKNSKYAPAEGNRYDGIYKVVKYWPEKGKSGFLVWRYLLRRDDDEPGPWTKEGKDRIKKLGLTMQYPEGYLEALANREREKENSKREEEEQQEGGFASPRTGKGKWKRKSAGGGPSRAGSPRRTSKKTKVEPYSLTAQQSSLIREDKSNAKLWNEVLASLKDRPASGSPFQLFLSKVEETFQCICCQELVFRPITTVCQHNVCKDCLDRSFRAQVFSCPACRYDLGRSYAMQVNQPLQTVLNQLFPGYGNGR
LEDGF integ inh: blockers of LEDGF/p75-dependent integrase strand transfer – biochemical, TR-FRET, high throughput, primary screen | HIV-1 integrase (with human LEDGF/p75) | TR-FRET IN-LEDGF/p75 DNA integration, Eu/Cy5 | inhibition, % at 3.7 µM | hit rate 0.64% among 370,000;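 active = inhibition above the screen-wide mean plus 3 SD, cut at about 13% in these data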;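 note: signal is the Cy5 over europium emission ratio at 671 and 618 nm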
rCAG binder conf: small molecules binding CAG repeat RNA – biochemical, fluorescence, confirmation; AID 652065, 2013; r(CAG) RNA repeat, TO-PRO-1 dye displacement fluorescence; inhibition, % at 3 µM; shares compounds with rCAG binder; hit rate 70% among 4,300;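 active = inhibition above a per-plate cutoff, the mean inhibition of sample wells plus 3 SD, cut at about 35% in these data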;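 note: loss of TO-PRO-1 fluorescence as compound displaces dye from 1x1 AA loop RNA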
dCAG dye counter: displacement of TO-PRO-1 from CAG DNA duplex, counter-screen for rCAG RNA repeat binder project, biochemical, fluorescence, TO-PRO-1 dye, d(CAG) DNA oligo | hit rate 94% among 4,300 | inhibition, % at 3 µM | d(CAG) DNA oligo TO-PRO-1 dye displacement | shares compounds with rCAG binder;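 active = inhibition above its plate's cutoff, the mean test-well inhibition plus 3 SD, cut at about 4.8% in these data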;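 note: hits displace the dye from DNA and so lower well fluorescence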
PRMT1 confirm: PRMT1 methyltransferase inhibitors, confirmation, biochemical, fluorescence polarization, triplicate; shares compounds with PRMT1 FP inh; recombinant His-PRMT1, activity-based probe fluorescence polarization; inhibition, % at 2.79 µM; hit rate 42% among 3,300; AID 687036, 2013;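 active = mean inhibition across replicates above the hit cutoff derived for the earlier primary screen, cut at about 22% in these data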
UHRF1 DNA bind: UHRF1 methylated DNA binding inhibitors, counter-screen for MBD2 inhibitor project, biochemical, TR-FRET, human UHRF1; hit rate 25% among 1,000; UHRF1 binding to methylated oligonucleotide; inhibition, % at 4.4 µM; shares compounds with MBD2 inh;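 note: UHRF1 SRA domain binding a labeled hemimethylated CpG hairpin DNA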
MBD2 confirm: inhibitors of MBD2 binding to methylated DNA, confirmation, biochemical, TR-FRET, DNA-binding domain, human; TR-FRET MBD2-DBD binding to methylated oligonucleotide; hit rate 26% among 1,000; shares compounds with MBD2 inh; inhibition, % at 4.4 µM; in the data active = inhibition above about 14%
Large screens that a line does not name were inactive (follow-up assays come after a bar, where shown). The list is not random: actives were taken first. Their share in the collection is about 4.1%. Cut-off read from the data, not from the text of the source, unless noted: active = inhibition above about 21%; inactive = the rest.

CN1CCN(c2ccc(/C=C3\C(=O)NC(=S)N(c4cccc(Br)c4)C3=O)o2)CC1	none
COc1ccc(OC)c(N2C(=O)NC(=O)/C(=C/c3ccc([N+](=O)[O-])s3)C2=O)c1	PRMT1 FP inh 28, rCAG binder 79 | rCAG binder conf 73 | dCAG dye counter 38 | PRMT1 confirm 58
COC(=O)C1=C(c2ccc(F)cc2F)C[C@@H]2CC[C@H]1N2C(=O)N1CCC(C)CC1	none
CN1C(=O)C(=Cc2ccc(Sc3ccccc3)o2)C(=O)N(C)C1=O	none
COc1cccc(NC2=NCCS2)c1	none (no result: ABHD5 PLIN5 PPI)
COC(=O)C1=C(c2ccc(OCc3ccccc3)cc2)C[C@@H]2CC[C@H]1N2C(=O)NCc1cccc(OC)c1	none
O=C1CC(=O)N(Cc2ccccc2)C(=S)N1	PRMT1 FP inh 32, rCAG binder 72 | rCAG binder conf inactive | dCAG dye counter inactive | PRMT1 confirm inactive
Cn1cccc1/C=C1\C(=O)NC(=O)N(Cc2ccco2)C1=O	PRMT1 FP inh 31, MBD2 inh 20, rCAG binder 40, UHRF1 binding 63, LEDGF integ inh 65 | rCAG binder conf inactive | dCAG dye counter inactive | PRMT1 confirm 22 | UHRF1 DNA bind 30 | MBD2 confirm 14
Cc1ccc(/C=C2\C(=O)NC(=S)N(c3cccc(F)c3)C2=O)o1	PRMT1 FP inh 29, rCAG binder 45 | rCAG binder conf 49 | dCAG dye counter 20 | PRMT1 confirm 57
CN1C(=O)C(=Cc2ccc(Sc3ccccc3)o2)C(=O)N(C)C1=S	PRMT1 FP inh 36, rCAG binder 54 | rCAG binder conf 58 | dCAG dye counter 21 | PRMT1 confirm 76
